The values below come from PubChem BioAssay (Tox21).

Inconclusive results are not listed. Activity calls are given as the source filed them. Calls come from the whole dose curve; as a rule, active = well fitted curve in the direction sought with a large enough effect in the signal ratio in the repeat runs (not every such curve was filed as active); inconclusive = weak or mixed curves, or a change in a side signal; inactive = no such curve, though single readings can be large or run the other way; the % refers to the signal ratio.
% is set by controls: 0 for no effect and ±100 for the full control effect.

The test in a line: qHTS assay to identify small molecule agonists of the NFkB signaling pathway (AID 1159509). Conditions: NFkB-bla ME-180 cells, beta-lactamase FRET ratio, 5 h; series mostly up to 61 µM; activation: at the top concentration. From the text:
National Center for Advancing Translational Sciences [NCATS]
NIH Chemical Genomics Center [NCGC]
U.S. Environmental Protection Agency [EPA]
National Institutes of Environmental Health Sciences [NIEHS]
National Toxicology Program [NTP]
U.S. Food and Drug Administration [FDA]
Transcription factors and their stimulated target gene expression play pivotal roles across many cellular processes including responses to environmental stimuli. Proper regulation of associated pathways is critical to maintain cell health and function. Constitutive activation of transcription factor pathways has been implicated in tumors as it may block cellular functions such as apoptosis and lead to invasion and metastasis. One important transcription factor that stimulates gene expression in response to cytokines, UV radiation, and other stimuli is nuclear factor-kappa B (NFkB). To measure activation of the NFkB pathway, the CellSensor NFkB-bla ME-180 cell line (Life Technologies, Carlsbad, CA) that stably expresses beta-lactamase reporter gene under the regulation of a NF-kB response element was used. This assay allows measurement of the NFkB pathway activity induced by compounds in a ME-180 cell line. This system quantitates NF-kB activity using a FRET-based assay system where beta-lactamase expression disrupts FRET, allowing for fluorescent measurement of activity. This cell line has been used to screen the Tox21 10K compound library and to identify compounds that induce the NFkB pathway activity.
Tox21 Assay Protocol Summary:
NFkB-bla ME-180 cells were dispensed at 2,000 cells/6 uL of assay medium per well into black wall/clear-bottom 1536-well plates using a Multidrop Combi (ThermoFisher Scientific, Waltham, MA) dispenser. After the assay plates were incubated at 37 C and 5% CO2 for an overnight, 23 nL of compounds dissolved in DMSO, positive controls or DMSO only was transferred to the assay plate by a Pintool station (Kalypsys, San Diego, CA). The assay plates were incubated at 37 C and 5% CO2 for 5 hr. One uL of LiveBLAzer B/G FRET substrate (Life Technologies) was added using a Flying Reagent Dispenser (Aurora Discovery, San Diego, CA) and the plates were incubated at room temperature for 1.5 hr. Fluorescence intensity (405 nm excitation, 460 nm and 530 nm emissions) was measured using an Envision plate reader (PerkinElmer, Shelton, CT).
On the technique in general: In qHTS, concentration-response curves come from the screen itself.
On to `CCCOC(=O)c1cncn1C(C)c1ccccc1` (stereo not given), for which the “activation” value is -0.0423% (inactive).
Take `C=CC1(C)OC(=O)N(c2cc(Cl)cc(Cl)c2)C1=O` (stereo not given): the “activation” value was 0.453% (inactive).
For `NCC1(CC(=O)O)CCCCC1`, the “activation” value is -0.484% (inactive).
Take `COc1cccc([C@@]2(O)CCCC[C@@H]2CN(C)C)c1`: the “activation” value was -0.06% (inactive).
The same measure for `CN(C)CCc1c[nH]c2cccc(OP(=O)(O)O)c12`: 0.174% (inactive); for `O=P(O)(O)CN(CP(=O)(O)O)CP(=O)(O)O`: -0.352% [at 28.5 µM] (inactive).
In the case of `C[C@H](CN1CCOCC1)C(C(=O)N1CCCC1)(c1ccccc1)c1ccccc1` it was -0.841% [at 78.8 µM] (inactive); in that of `COP(=O)(O)OC`, 0.237% [at 78.8 µM] (inactive); in that of `C[C@@H](N)[C@@H](O)c1ccccc1`, 0.443% (inactive).
In the case of `O=C(NC(=O)c1c(F)cccc1F)Nc1cc(Cl)c(F)c(Cl)c1F` it was -0.147% (inactive); in that of `COC1=CC(=O)O[C@@H](/C=C/c2ccccc2)C1`, -1.09% [at 78.8 µM] (inactive).
Consider `N[C@@H](Cc1ccc(Oc2cc(I)c(O)c(I)c2)c(I)c1)C(=O)O`, for which the “activation” value was 1.57% (inactive).
In the case of `CC(=O)CN(CC(C)=O)N=O` it was -0.012% (inactive); in that of `Clc1nc(Cl)nc(Nc2ccccc2Cl)n1`, -0.441% (inactive); in that of `O=c1[nH]oc2c1CCNC2`, -0.864% (inactive).
The same measure for `Cc1ccc2c(c1)C1CN(C)CCC1N2` (stereo not given): 1.4% [at 28.5 µM] (inactive); for `CC(C)(C)NC[C@H](O)c1ccc(O)cc1Cl`: -0.728% (inactive); for `BrCC1CO1` (stereo not given): 0.156% [at 78.8 µM] (inactive).
In the case of `CN(C)C1CCCCC1` it was -0.126% (inactive); in that of `COC[C@@H](NC(C)=O)C(=O)NCc1ccccc1`, 0.425% (inactive); in that of `C=C(Cl)CSC(=S)N(CC)CC`, 0.988% [at 78.8 µM] (inactive).
As to `Cc1ccc(Cl)c(O)c1`, the “activation” value was 0.477% (inactive).
For the compound `N[C@@H]1C[C@H]1c1ccccc1`, the “activation” value is 0.203% (inactive).
In the case of `O=C(Cl)C(Cl)(Cl)Cl` it was 0.0525% [at 78.8 µM] (inactive); in that of `CCOC(=O)CC(SP(=S)(OC)OC)C(=O)OCC` (stereo not given), -1.02% (inactive).
In the case of `O=CCCl` it was -0.549% (inactive); in that of `C[C@H](N)C(=O)c1ccccc1`, -1.31% [at 78.8 µM] (inactive).
In the case of `CCN(CCO)CCn1c(Cc2ccccc2)nc2c1c(=O)n(C)c(=O)n2C` it was -0.0601% (inactive); in that of `CCOc1cc(OP(=S)(OC)OC)nc(CC)n1`, 0.153% (inactive).
For `CCCN1CCC[C@@H]2Cc3[nH]ncc3C[C@H]21`, the “activation” value is -0.164% (inactive).
In the case of `CON(C)C(=O)Nc1ccc(Br)c(Cl)c1`, the “activation” value was -0.416% (inactive).
The same measure for `C=CCCC#N`: 0.301% (inactive); for `Oc1ccc2c3c1O[C@H]1[C@@H](O)C=C[C@H]4[C@@H](C2)NCC[C@@]341`: -1.42% [at 78.8 µM] (inactive); for `CCOP(=S)(OCC)SCCl`: 1.28% (inactive).
Take `CN1COCN(Cc2cnc(Cl)s2)/C1=N\[N+](=O)[O-]`: the “activation” value was -0.0074% (inactive).
On to `CCCCS(=O)(=O)Cl`, for which the “activation” value is 0.592% (inactive).
The same measure for `O=C(Cl)CCl`: 0.164% [at 78.8 µM] (inactive); for `Cc1ccc(-c2nc3ccc(C)cn3c2CC(=O)N(C)C)cc1`: -0.82% (inactive).
In the case of `CC(C)(N)Cc1ccccc1Cl` it was -0.518% (inactive); in that of `CCc1ccc(C2CCNCC2)cc1`, 0.389% (inactive).
